From PubChem BioAssay
A selection: hits, their analogues and other compounds. The true share with any hit is near 10%.
GLS inhibitor – inhibitors of human glutaminase (GLS); O94925; GLS enzymatic activity, qHTS titration; Potency, µM (doses to about 45.5 µM), for the others: top-dose activity change, negative = inhibition, usual class: inhibitors; 0.21% of 410,000 active; AID 624170; further: on the % scale 0 is the no-effect control and ±100 the full control effect
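hKGA in 45 mM KH2PO4 pH 8.2, 0.02% Tween-20 with pin-transferred compounds; 1 mM L-glutamine (stock) plus glutamate oxidase/HRP/Amplex Red coupling added. Fluorescence read initially and after 30 min at RT.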
G9a block – blocks human histone lysine methyltransferase G9a | Q96KQ7 | Potency, µM (doses to about 102 µM), without a hit: at the top dose activity, negative = inhibition, usual class: inhibitors | G9a H3K9 monomethylation, AlphaScreen, 2 h | 8.8% of 350,000 active; further: on the % scale 0 is the no-effect control and ±100 the full control effect; nearly all actives have a fitted effect of over 75% in size
Target sequence (Q96KQ7 913-1193 limits assumed): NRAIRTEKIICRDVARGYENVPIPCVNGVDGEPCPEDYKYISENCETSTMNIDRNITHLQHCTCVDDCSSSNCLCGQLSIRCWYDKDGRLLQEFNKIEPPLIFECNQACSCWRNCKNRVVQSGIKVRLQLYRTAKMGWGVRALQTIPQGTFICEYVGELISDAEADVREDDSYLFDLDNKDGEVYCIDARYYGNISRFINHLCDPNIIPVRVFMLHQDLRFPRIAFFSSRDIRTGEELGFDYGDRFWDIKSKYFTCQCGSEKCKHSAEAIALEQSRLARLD
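Step 1: enzyme (final 20 nM) with compound, 15 min RT. Step 2: substrate peptide 500 nM and SAM 20 uM, 2 h RT. Step 3: anti-H3K9me1 antibody and AlphaScreen beads, 10 min, then plate read.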
JMJD2A Tudor – inhibitors of human JMJD2A Tudor domain; O75164; AlphaScreen JMJD2A-Tudor / H3K4me3 peptide binding; Potency, µM (series often up to 114 µM), without a hit: at the top dose activity change, negative = inhibition, actives largely listed as inhibitors; 4.4% of 390,000 active; AID 504339; further: on the % scale 0 is the no-effect control and ±100 the full control effect; nearly all actives have a fitted effect of over 50% in size
L3MBTL1 inh – inhibitors of human L3MBTL1 | AlphaScreen L3MBTL1–H3K9me1 peptide binding | Potency, µM (highest dose often 57.1 µM), without a hit: at the top dose activity, negative = inhibition, usual class: inhibitors | 0.66% of 230,000 active | AID 485360; further: on the % scale 0 is the no-effect control and ±100 the full control effect; nearly all actives have a fitted effect of over 60% in size
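L3MBTL1 50 nM + b-AHA-H3(1-15)K9me1 75 nM, 30 min RT; compound added, 30 min RT; streptavidin donor/Ni-chelate acceptor beads 10 ug/mL each final, 30 min RT dark; AlphaScreen read.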
HP1b chromo inh – HP1-beta chromodomain-methylated histone interaction inhibition; AlphaScreen HP1-beta / biotin-H3K9me3 peptide binding; Potency, µM (top dose mostly 114 µM), for inactives: at the top dose activity change, negative = inhibition, hits mostly inhibitors; 0.56% of 390,000 active; further: nearly all actives have a fitted effect of over 70% in size
Target sequence (P83916 whole entry, looked up): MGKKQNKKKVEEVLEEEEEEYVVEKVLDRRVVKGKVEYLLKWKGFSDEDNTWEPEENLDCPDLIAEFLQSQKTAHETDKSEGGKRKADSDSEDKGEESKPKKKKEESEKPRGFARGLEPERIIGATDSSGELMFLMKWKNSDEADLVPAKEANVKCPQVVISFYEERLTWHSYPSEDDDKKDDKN
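AlphaScreen: HP1-beta (50 nM) preformed 30 min with biotin-H3(1-18)K9me3 peptide (50 nM) in PBS pH 7.4, 0.01% Tween-20. Compound added for 30 min at RT, then streptavidin donor/nickel chelate acceptor beads (10 ug/mL) for 30 min.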
BAZ2B block – inhibitors of human BAZ2B bromodomain. Q9UIF8. AlphaScreen BAZ2B-H3K14Ac peptide displacement. Potency, µM (doses to about 114 µM), for the others: at the highest dose activity change, negative = inhibition, actives largely listed as inhibitors. 4.4% of 360,000 active. AID 504333; further: on the % scale 0 is the no-effect control and ±100 the full control effect; nearly all actives have a fitted effect of over 60% in size
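AlphaScreen displacement of biotin-H3(5-23)K14Ac peptide (50 nM final) from BAZ2B (50 nM final) in PBS pH 7.4, 0.01% Tween-20; complex preformed 30 min RT, then compounds (top 110 uM) 30 min RT, beads 20 min dark.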
* = called active by the depositor; u = inconclusive; x = no result shown; ! = not active in a repeat; [ ] = another dose, or the depositor's remark. The call rests on the fitted dose curve; in most records, active means well fitted curve in the direction sought with a large enough effect; inconclusive means small, poorly fitted or top-dose-only effect, or another doubt; inactive means no such curve, though single readings can be large; an effect the other way counts as inactive or inconclusive. Potency means the concentration at half of the fitted maximal effect.

SMILES	GLS inhibitor	G9a block	JMJD2A Tudor	L3MBTL1 inh	HP1b chromo inh	BAZ2B block
Cc1ccc(CNC(=O)CCS(=O)(=O)c2cc3c4c(c2)CCN4C(=O)CC3)cc1	-5%	8%[59 µM]	-8%	x	10%	4%
COc1ccc(C(=O)/C=C/C(=O)N(CC(=O)NC2CCCCC2)Cc2cccs2)c(O)c1	-13%	16µM*	-13%	-11%	14%	-25%
Cc1cccc(NC(=O)C(=O)NCC(c2cccnc2)N2CCN(Cc3ccccc3)CC2)c1 (stereo not given)	-9%	-1%[59 µM]	-4%	x	41%	-9%
COC(=O)[C@]1(C)N[C@H](CN(C)C(C)=O)[C@@H]2C(=O)N(C)C(=O)[C@@H]21	4%	x	-22%	1%	17%	x
NCCC(=O)Nc1cccc(-c2nn3c(=O)cc(N4CCNCC4)nc3s2)c1	x	x	-29%	x	x	x
O=C(C1=C(O)C(=O)N(CCN2CCOCC2)C1c1cccnc1)c1cc2ccccc2o1 (stereo not given)	5%	28µM*	u	7%	33%	u
COc1ccc(C(=O)NC(=S)Nc2ccc(CN3CCCCC3)cc2)cc1Cl	-20%	13µM*	u	-3%	-34%	u
CC1(C)SC2C(C(=O)O)N=C(Cc3ccccc3)N2C1C(=O)O (stereo not given)	16µM*	x	u	x	71%	x
Cc1cccc(NC(=O)CN2CCCCCC2)c1	6%	14µM*	20µM*	x	50µM*	u
Cc1ccc(Cn2cccc2C2=NC(C)(C)CO2)cc1	6%	7%[59 µM]	-16%	x	32%	x
Cc1cc(C)c(Cn2c(=O)n(CCCC(=O)NCc3ccc4c(c3)OCO4)c(=O)c3sccc32)c(C)c1	-7%	-9%[59 µM]	-13%	x	7%	-2%
CCOc1ccc(C(=O)Nc2ccc3nc(SCC(=O)N4CCc5ccccc54)sc3c2)cc1	1%	-4%[59 µM]	-18%	x	21%	-12%
CCN(CC)c1ccc(/C=N/N2CCN(Cc3ccc(Cl)cc3)CC2)c(O)c1	19%	10µM*	u	-14%	u	3.5µM*
CCN(CC)C(C)CN1c2ccccc2Sc2ccccc21 (stereo not given)	x	5µM*!	x	x	x	x
CCC(C(=O)O)c1ccccc1 (stereo not given)	x	-7%[2.33 µM]	x	x	x	x
CCn1c(C)cs/c1=N\C(=S)Nc1ccccc1C	7%	u	u	-25%	-17%	40µM*
Cc1cccc(N2CCN(S(=O)(=O)c3cc(C(=O)Nc4ccc(Oc5ccccc5)cc4)ccc3F)CC2)c1C	6%	-1%[59 µM]	-22%	x	20%	-1%
Cc1ccc(NC(=O)C2CC(=O)n3ncnc3N2)cc1C (stereo not given)	0%	56µM*	2%	-5%	38%	-27%
C/C(=N\Nc1ccc(Cl)c(C(=O)O)c1)c1cccc([N+](=O)[O-])c1	-5%	16µM*	-22%	-17%	51%	-33%
CC(=O)c1cccc(NC(=S)Nc2ccc(F)cc2)c1	12%	50µM*	-15%	-6%	9%	6%
COc1ccc(/C=C/C(=O)c2ccc(C)c([N+](=O)[O-])c2)cc1O	0%	45µM*	u	-14%	-22%	u
CCn1c(-c2cccc(Br)c2)n[nH]c1=S	-6%	u	7.9µM*	-1%	0%	16%
CN(C)c1ccc(C=c2c3ccccc3n3c2c2ccccc2[n+]3C)cc1	-11%	x	16µM*	x	13µM*	x
Cc1nn(-c2ccccc2)c(C)c1/C=N/n1c(-c2ccc(C(C)(C)C)cc2)n[nH]c1=S	-28%	29%[0.501 µM]	u	-16%	u	u
Cc1cc(C(=O)NC(=S)Nc2ccccc2N2CCOCC2)ccc1[N+](=O)[O-]	19%	35µM*	u	-24%	u	u
Cc1ccc(-c2nn(-c3cccc(F)c3)cc2CN2CCN(c3ccccn3)CC2)o1	-2%	u	35µM*	-19%	u	50µM*
CCOc1cc(/C=N/N=C2/NC(=O)C(CC(=O)O)S2)ccc1OCc1ccc(Cl)cc1 (stereo not given)	-17%	-24%	50µM*	u	-24%	56µM*
